Screening results (PubChem)
Shiga toxin inh = A qHTS for Small Molecule Inhibitors of Shiga Toxin; Vero cells, Shiga toxin protein synthesis inhibition reporter; 290,000 compounds, 9.2% hits; inhibition, % at 38.7 µM; in the data active = inhibition mostly above about 28%, no sharp cut-off; inactive = mostly below about 43%; note: 0% is about no effect
Pf growth 48h = Primary qHTS for delayed death inhibitors of the malarial parasite plastid, 48 hour incubation | Potency, µM (doses to about 28.7 µM), for inactives: at the top dose activity change, negative = inhibition, usual class: inhibitors | AID 504832, 2011 | P. falciparum luciferase growth in erythrocytes, 48 h | 310,000 compounds, 5.9% hits; note: potency is the fitted concentration of half-maximal effect; % is set by controls: 0 for no effect and ±100 for the full control effect
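A one-generation exposure of luciferase-tagged malaria parasites in RPMI 1640/Albumax erythrocyte culture, 37 C and 5% CO2. Inhibition is inferred from decreased luminescence after adding detection reagent.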
AMA1-RON2 inh = qHTS for Inhibitors of AMA1-RON; Towards Development of Antimalarial Drug Lead: Primary Screen | Plasmodium falciparum AMA1 (3D7) - RON2 peptide interaction | AlphaScreen AMA1-biotinylated RON2 peptide binding | Potency, µM (highest dose often 58.2 µM), without a hit: at the highest dose activity change, negative = inhibition, usual class: inhibitors | 360,000 compounds, 0.2% hits | AID 720542, 2013;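 note: potency is the fitted concentration of half-maximal effect; 0% = vehicle wells and -100% = peptide control; nearly all actives have a fitted effect of over 45% in size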
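AMA1 (3D7) with his tag at 25 nM final met compounds first, then biotinylated RON2 peptide at 25 nM; detection used donor plus acceptor beads, 10 µg/mL apiece, read by AlphaScreen after 30 min at room temperature.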
Pf growth 96h = Primary qHTS for delayed death inhibitors of the malarial parasite plastid, 96 hour incubation. Potency, µM (doses to about 28.7 µM), for inactives: at the top dose activity change, negative = inhibition, hits mostly inhibitors. AID 504834, 2011. P. falciparum luciferase reporter growth, 96 h. 320,000 compounds, 6.9% hits; note: potency is the fitted concentration of half-maximal effect; % is set by controls: 0 for no effect and ±100 for the full control effect
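96 h incubation, 37 C, 5% CO2, of luciferase-reporter P. falciparum-infected RBCs (2% hematocrit, 0.05% parasitemia final) with test compounds; endpoint luminescence.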
CHX counter = Cycloheximide Counterscreen for Small Molecule Inhibitors of Shiga Toxin; cell reporter, cycloheximide protein synthesis inhibition counterscreen; max response, %; 300,000 compounds, 12% hits; AID 2314, 2010; in the data active = max response mostly above about 13%, no sharp cut-off; inactive = mostly below about 14%; note: read at 38.3 µM for the half of the compounds with a filed dose; 0% is about no effect
SARS PLpro yeast = qHTS of Yeast-based Assay for SARS-CoV PLP; AID 485353, 2010; Potency, µM (highest dose often 32.9 µM), inactives show top-dose activity, positive = growth rescue, actives largely listed as activators; 330,000 compounds, 0.19% hits; S. cerevisiae expressing SARS-CoV PLpro, growth rescue; calls by dose curve; note: potency is the fitted concentration of half-maximal effect; 0% is about no effect; nearly all actives have a fitted effect of over 55% in size
* marks the source's active call; other numbers are inactive results; ? = inconclusive; . = not tested or not shown. Rows were chosen to be rich in hits. Some 19% of all compounds tested hit in one or more screens of this group. Unless noted, calls come from the whole dose curve; as a rule, active = well fitted curve in the direction sought with a large enough effect; inconclusive = small, poorly fitted or top-dose-only effect, or another doubt; inactive = no such curve, though single readings can be large; an effect the other way counts as inactive or inconclusive.

SMILES	Shiga toxin inh	Pf growth 48h	AMA1-RON2 inh	Pf growth 96h	CHX counter	SARS PLpro yeast
CC(Oc1ccc(Br)cc1)C(=O)Nc1ccc(N2CCOCC2)cc1N1CCOCC1 (stereo not drawn)	.	12µM*	-16%	10µM*	.	-3%
COc1ccccc1N=Nc1nc(-c2ccccc2)c(-c2ccccc2)[nH]1	-1	13%	35µM*	2.3µM*	12*	1%
CC[C@H](C)[C@@H](NC(=O)O[C@@H]1C(=O)c2cc(Br)ccc2O[C@H]1c1cccc(OC)c1)C(=O)OC	4	23%	-8%	17%	11	-19%
O=C(COc1ccc(Br)cc1)Nc1ccc(N2CCOCC2)cc1N1CCOCC1	.	?	1%	?	.	5%
O=C(OCc1cn([C@@H]2C[C@H](c3ccc(Cl)cc3)N(C(=O)C3CCCCC3)C[C@H]2O)nn1)c1ccccc1	.	.	-12%	.	.	.
COc1ccccc1C(=O)NNC(=O)c1cccc(O)c1	21	163%	-4%	6.6µM*	23*	-2%
Cn1ccnc1SCC(=O)c1cccc(Br)c1	60	.	2%	-5%	27*	3%
c1ccc(C2(N3CCCC3)CCCCC2)cc1	.	15µM*	.	13µM*	.	.
CCc1nnc(NS(=O)(=O)c2ccc(NCc3ccccc3O)cc2)s1	-4	18%	11%	3.3µM*	-2	-2%
O=S(=O)(c1cccc(F)c1)N1CCCN(c2ccc(C(F)(F)F)cn2)CC1	4	?	7%	?	3	-3%
O=C(CCCCCN1C(=O)[C@@H]2Cc3ccccc3CN2C1=O)Nc1ccccc1F	11	-20%	13%	?	10	9%
COc1cc2c(cc1NC(=O)C1CCCO1)oc1ccccc12 (stereo not drawn)	134*	150%	-9%	.	50*	-18%
CC1=CC(C)(C)Nc2ccc(OC(=O)C(Cc3ccccc3)N3C(=O)c4ccccc4C3=O)cc21 (stereo not drawn)	7	?	?	3%	1	1%
C[C@H](NC(=O)N1CCn2c1nc1ccccc12)C(=O)NCc1ccccc1	0	-11%	95%	-7%	-2	?
O=C(NCc1ccccc1)c1cnc(Cl)c(Cl)c1	20	26%	-5%	29%	23*	-3%
CCOC(=O)c1nn(-c2ccccc2)c(C#N)c1NC(=O)c1nn(CC)cc1Br	-6	?	-7%	-6%	10	.
CCC(C)NC(=O)c1cn(C)c(=O)c2cc(OC)c(OC)cc12 (stereo not drawn)	-2	0%	1%	9.3µM*	-2	1%
Fc1ccc(C2=CSC3=NCCN23)cc1	8	11%	-2%	24%	10	1%
CCNC(=S)N/N=C/c1ccc(F)cc1	-9	-1%	.	?	0	?
CCOC(=O)C1CCN(CCC(=O)Nc2ccc(C)c(C)c2)CC1	-3	-4%	-5%	13%	-4	0%
Cc1cc(S(=O)(=O)Nc2ccc(C(=O)NCC3(N4CCCCC4)CCCCC3)cc2)ccc1F	.	?	6%	13µM*	.	5%
Cn1c(=O)oc2cc(S(=O)(=O)NCCC(=O)N3CC=C(c4ccccc4)CC3)ccc21	-9	?	22%	-8%	12	5%
OC(c1ccccc1)(c1nc(/C=C/c2ccccc2)cs1)C(F)(F)F (stereo not drawn)	.	.	7%	.	.	.
COC(=O)c1cc(NC(=O)c2cc(C(C)(C)C)nn2Cc2ccc(F)cc2)ccc1N1CCOCC1	14	6.6µM*	0%	-11%	8	-3%
Cn1ccnc1SCC(=O)c1ccc2ccccc2c1	88*	217%	-15%	157%	39*	14%
Cn1c(=O)oc2cc(NC(=O)CCl)ccc21	-4	5.2µM*	-8%	6.6µM*	-1	17%
O=c1oc(Cl)c(Cl)c2ccccc12	.	?	?	30%	.	.
CCCCCC(=O)c1c(O)cc(OC)c(Cl)c1O	93*	.	.	.	26*	.
O=[N+]([O-])c1ccc2c(c1)nnn2-c1ccccc1	22	47%	0%	?	-2	-5%
CCOC(=O)N1CCC(Nc2c(N3CCN(c4cc(Cl)ccc4C)CC3)c(=O)c2=O)CC1	-11	.	0%	4.7µM*	-5	6%
